Screening data as filed in PubChem.
Sampled rows, rich in hits. Any-hit rate of the full collection: about 6.5%.
VACV mCherry inh: inhibitors of vaccinia virus infection (mCherry reporter signal). Vaccinia virus mCherry reporter infection, fluorescence. Potency, µM (titrated, usually from 36.5 µM), without a hit: at the top dose activity change, negative = inhibition, hits mostly inhibitors. 310,000 compounds, 0.63% hits; calls by dose curve; tested in A549 cells; also: potency is read from the fitted curve at half-maximal effect; nearly all actives have a fitted effect of over 35% in size
LASV entry inh: Lassa virus entry inhibition | Lassa virus pseudotype entry inhibition, cell reporter | Potency, µM (highest dose often 37.9 µM), for the others: top-dose activity change, negative = inhibition, actives largely listed as inhibitors | 300,000 compounds, 1.2% hits | AID 540256; calls by dose curve; tested in HEK293 cells; also: potency is read from the fitted curve at half-maximal effect; nearly all actives have a fitted effect of over 50% in size
Marburg entry inh: blocks Marburg virus binding to or entry into cells; Marburg virus pseudotyped entry inhibition, cell reporter; Potency, µM (series often up to 37.8 µM), without a hit: at the highest dose activity change, negative = inhibition, hits mostly inhibitors; 300,000 compounds, 1.8% hits; calls by dose curve; tested in HEK293 cells; also: potency is read from the fitted curve at half-maximal effect
HCMV antiviral: inhibitors of human cytomegalovirus | HFF cells, HCMV-luciferase reporter, 72 h; active compounds read low | activity change, negative = inhibition, % at 57.5 µM | 410,000 compounds, 4.5% hits | AID 1259415; in the data active = activity change below about -60%; inconclusive = no clear call, values can overlap the other calls; inactive = above about -39%
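Cell-based, HFFs, 1000 cells/well, 16 h 37C; cpds in DMSO + HCMV-luc, MOI 1 PFU/cell; 72 h 37C; OneGlo luminescence after 5 min RT; norm. to buffer vs Salinomycin 10uM.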
Vaccinia Venus: inhibitors of vaccinia virus (Venus reporter). Vaccinia virus Venus reporter expression, fluorescence. Potency, µM (top dose mostly 36.5 µM), for inactives: top-dose activity change, negative = inhibition, actives largely listed as inhibitors. 330,000 compounds, 0.46% hits; calls by dose curve; tested in A549 cells; also: potency is read from the fitted curve at half-maximal effect; nearly all actives have a fitted effect of over 30% in size
FMDV antiviral: blocks foot and mouth disease virus; FMDV antiviral cell-based qHTS; Potency, µM (series often up to 57.9 µM), without a hit: at the highest dose activity change, negative = inhibition, actives largely listed as inhibitors; 410,000 compounds, 1.2% hits; AID 1159524; calls by dose curve; tested in HEK293T cells; also: read-out not given here; potency is read from the fitted curve at half-maximal effect; nearly all actives have a fitted effect of over 45% in size
* hit, by the source's call; i = inactive; u = inconclusive; x = no result shown; ! = repeats disagree; [ ] = another dose, or the depositor's remark. % is scaled to controls: 0 for no effect and ±100 for the full control effect.

SMILES | VACV mCherry inh | LASV entry inh | Marburg entry inh | HCMV antiviral | Vaccinia Venus | FMDV antiviral
O=c1[nH]c2ccccc2n1C1CCN(C(CCc2ccccc2)c2nnnn2Cc2ccccc2)CC1 (configuration not stated) | u | x | x | -103* | 11µM* | 35µM*
Cc1c(N=Cc2c(O)n(CCc3ccc(F)cc3)c(=O)[nH]c2=O)c(=O)n(-c2ccccc2)n1C | u | u | u | -71* | -2% | x
COc1ccc(C(=O)C(C)[n+]2ccc(C)c3ccccc32)cc1[N+](=O)[O-] (configuration not stated) | x | x | x | -86* | x | -20%
CN(C)c1ccc(/C=C2\c3ccccc3-c3ccc(N(C)C)cc32)cc1 | -13% | x | x | x | -4% | x
COc1ccc(CCNc2ncnc3sc(C(=O)N(C)C)c(C)c23)cc1OC | -8% | x | x | x | -2% | -13%
Cc1ccc(-c2nsc(SCC(=O)NCC3CCCO3)n2)cc1 (configuration not stated) | i | 0% | -14%[46.1 µM] | -36 | -24% | -2%
O=C1CCN(Cc2ccc(O)cc2)CCN1CCO | -11% | x | x | -68*! | -12% | -11%
CC(C)SCCCOc1ccc(C(C)(C)C)cc1 | x | 14% | 5% | -86* | -1% | 42%
Cc1c(C(=O)N/N=C/c2ccc(N(C)C)cc2)[nH]c2ccc(Cl)cc12 | -16% | u | -23% | -76* | -8% | 41%
Cc1ccc(-n2c(-c3ccco3)nc3c(cnn3-c3ccc(C)cc3)c2=O)cc1 | -18% | u | u | -6 | -23% | 28µM*!
CCOC(=O)c1sc(NC(=O)CSc2n[nH]c(-c3ccccc3)n2)c(C#N)c1C | u | -13% | u | -32 | u | 0%
Cc1ccc(C)c(CN2CCC(CNC(=O)C(CC(C)C)N3Cc4ccccc4C3=O)CC2)c1 (configuration not stated) | -22% | -27%[46.1 µM] | x | -34 | -18% | -17%
O=C(Nc1ccc(Cl)cc1)C1CCN(c2nc3ccccc3n3cccc23)CC1 | -18% | -27%[46.1 µM] | x | -22 | -21% | -13%
COc1ccc(-c2nsc(SCC(=O)NCC3CCCO3)n2)cc1 (configuration not stated) | i | -16%[46.1 µM] | 1%[46.1 µM] | -77* | -13% | -7%
CCOc1ccc(C(=O)Nc2ccccc2C(=O)OCc2cc(=O)n3nc(C4CC4)sc3n2)cc1 | -8% | 11%[46.1 µM] | x | 15 | -7% | 1%
COc1ccc(-c2csc3ncnc(Sc4nnnn4C)c23)cc1 | x | x | x | -92* | x | u
CC(SCc1ccccc1)C(=O)Nc1ccc(F)cc1 (configuration not stated) | -23% | 25%[46.1 µM] | -8%[46.1 µM] | u | 5% | -15%
CC(/C=N/NC(=O)c1ccc(Br)cc1)=C\c1ccccc1 | -8% | 0% | u | -63* | -24% | x
COc1cc(CN2CCc3ccccc3C2)ccc1O | x | x | x | -100* | x | 32µM*
COc1cccc(-n2c(/C=C\c3ccc(Cl)cc3)nc3ccccc3c2=O)c1 | -4% | -16%[46.1 µM] | x | u | -7% | u
CC(=O)N1CCN(c2ccc(C(N)=O)cc2[N+](=O)[O-])CC1 | 0% | 2%[46.1 µM] | u | -33 | -12% | -12%
COCC(=O)Nc1cc(C(=O)N2CC3CC4CC(C3)CC2C4)c2c(c1)nc(-c1ccncc1)n2C | -5% | x | x | x | -2% | -4%
OCCCNCc1cc2ccc(F)cc2nc1N1CCN(c2cccc(Cl)c2)CC1 | u | x | x | x | -16% | 0%
CCCc1nnc(NC(=O)c2cc(=O)c3cc(C)c(C)cc3o2)s1 | -3% | 24%[46.1 µM] | 1%[46.1 µM] | 3 | -9% | -9%
COc1ccc(C=C2C=C(C(C)(C)C)C(=O)C(C(C)(C)C)=C2)cc1OC | -14% | 14%[46.1 µM] | u | -99* | -23% | 22µM*
SMILES | VACV mCherry inh | LASV entry inh | Marburg entry inh | HCMV antiviral | Vaccinia Venus | FMDV antiviral
CCCNC(=O)c1c(C)nn(-c2cccc(C)c2)c1-n1cccc1 | -2% | u | x | u | -1% | -12%
CC(C)c1ccc2c(c1)NC(c1ccc(F)cc1)=NC(c1cccs1)=N2 | -3% | 22%[46.1 µM] | -54%[46.1 µM] | 14 | -6% | 24%
O=C(NCc1ccncc1)c1ccc(N2CCCC2)c([N+](=O)[O-])c1 | -15% | -7% | -6%[46.1 µM] | -62* | -7% | -24%
CCOC(=O)C(C)Oc1cccc2c(=O)n(CC(=O)NCc3ccc(F)cc3)ccc12 (configuration not stated) | x | x | x | -65* | x | -3%
CCOC(=O)c1c(NC(=O)CSc2nnc(Cc3ccccc3)o2)sc(C(C)=O)c1C | x | -28% | -22% | 14 | x | u
CCc1c(C)nc(N)nc1N1N=C1SCC(=O)OC | -3% | 11% | 9%[46.1 µM] | -61* | 3% | 6%
COc1nc(N/N=C/c2ccc(-c3ccccc3[N+](=O)[O-])o2)nc(N2CCOCC2)n1 | i | 1% | u | 55 | -7% | -11%
COc1ccc2[nH]c3c(NCCC4=CCCCC4)ncnc3c2c1 | u | u | 10µM* | -89* | u | -61%
O=C(NCC(c1cccs1)S(=O)(=O)c1cccs1)c1ccccc1F (configuration not stated) | -3% | 1%[46.1 µM] | x | -1 | 10% | 12%
CN1CCN(S(=O)(=O)c2cccs2)CC1 | i | 2% | -7%[46.1 µM] | 1 | -10% | -19%
Cc1cccc(C)c1N=CN1c2ccccc2-n2cccc2C1c1ccccc1 (configuration not stated) | x | x | x | -4 | x | x
COc1ccc(N2CCc3c(C)nc4c(OC)cccc4c32)cc1 | -14% | u | u | -66* | -12% | 16%
COc1ccccc1NC(=S)N(Cc1ccco1)Cc1cc2cc(C)ccc2[nH]c1=O | u | -12% | 4µM* | -61* | u | -3%
COc1ccc(/C=C/C(=O)NC(=S)NNC(=O)c2ccco2)cc1OC | x | x | x | -19 | x | -14%
CN1CCN(Cc2cc(=O)n3ccsc3n2)CC1 | i | -5%[46.1 µM] | 6%[46.1 µM] | -89* | -3% | -12%
NC(=O)c1ccc(N2CCN(S(=O)(=O)c3cccs3)CC2)c([N+](=O)[O-])c1 | x | x | x | -84* | x | 20µM*
Cc1cc2cc(CCNC(=O)c3cccs3)c(=O)[nH]c2cc1C | -22% | u | -6% | -99* | -23% | 5%
Cc1cc2nc3c(=O)[nH]c(=O)nc-3n(C)c2cc1C=O | x | x | x | x | x | 16µM*
COc1ccc(/C=N/Nc2ccc(C(=O)O)cc2)cc1OC | x | x | x | 19 | x | u
COc1cc2c(cc1[N+](=O)[O-])-c1ccccc1C2 | -1% | 18%[46.1 µM] | u | -75* | -2% | 19%
CCOC(=O)c1sc(NC(=O)c2cc(-c3ccccc3)nc3ccccc23)c(C#N)c1C | -4% | -27% | u | -95* | -21% | u
O=C(Nc1ccc(S(=O)(=O)Nc2ccc(F)cc2)cc1)c1ccc(CN2CCOCC2)cc1 | -15% | u | u | -65* | -35% | u
Cc1ccccc1NC(NC(=O)c1cccnc1)C(Cl)(Cl)Cl (configuration not stated) | i | 0% | -7% | -10 | -8% | -1%
CC(=O)Oc1ccccc1C(=O)NC(C)CCc1ccccc1 (configuration not stated) | -8% | -9% | -30% | -9 | -26% | 25µM*
